# Measurements as given in PubChem BioAssay (NCATS).
# Several values for one entry are separate records, joined by “and”; a condition that tells them apart may be missing. Equal entries are not always repeated. A number with no mark means an inactive call. Inconclusive results are not listed. A call without a number means that no potency is given here. Activity calls are given as the source filed them. Unless noted, the call rests on the fitted dose curve; in most records, active means well fitted curve in the direction sought with a large enough effect; inconclusive means small, poorly fitted or top-dose-only effect, or another doubt; inactive means no such curve, though single readings can be large; an effect the other way counts as inactive or inconclusive.
# Experiments:
# [1] = biological target: T1, Hexokinase-4 (Homo sapiens) + Glucokinase regulatory protein (Homo sapiens) (UniProt P35557+Q14397); assay: qHTS assay for inhibitors of recombinant human GCK-GKRP interaction: Diaphorase-coupled assay (AID 743205)
# T1 sequence (P35557 whole entry, looked up): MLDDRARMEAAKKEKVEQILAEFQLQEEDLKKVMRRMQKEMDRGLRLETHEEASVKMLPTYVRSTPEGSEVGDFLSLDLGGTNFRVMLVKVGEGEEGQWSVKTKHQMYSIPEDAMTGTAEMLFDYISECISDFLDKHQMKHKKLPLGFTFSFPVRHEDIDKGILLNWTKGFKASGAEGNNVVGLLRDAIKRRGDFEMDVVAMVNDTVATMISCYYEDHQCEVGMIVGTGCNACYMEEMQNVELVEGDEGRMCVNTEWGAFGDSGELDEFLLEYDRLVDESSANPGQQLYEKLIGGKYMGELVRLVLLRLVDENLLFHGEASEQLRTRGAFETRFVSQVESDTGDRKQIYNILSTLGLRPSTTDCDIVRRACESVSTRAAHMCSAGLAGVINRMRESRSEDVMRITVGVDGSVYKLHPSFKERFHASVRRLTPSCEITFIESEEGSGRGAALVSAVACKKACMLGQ
# T1 sequence (Q14397 whole entry, looked up): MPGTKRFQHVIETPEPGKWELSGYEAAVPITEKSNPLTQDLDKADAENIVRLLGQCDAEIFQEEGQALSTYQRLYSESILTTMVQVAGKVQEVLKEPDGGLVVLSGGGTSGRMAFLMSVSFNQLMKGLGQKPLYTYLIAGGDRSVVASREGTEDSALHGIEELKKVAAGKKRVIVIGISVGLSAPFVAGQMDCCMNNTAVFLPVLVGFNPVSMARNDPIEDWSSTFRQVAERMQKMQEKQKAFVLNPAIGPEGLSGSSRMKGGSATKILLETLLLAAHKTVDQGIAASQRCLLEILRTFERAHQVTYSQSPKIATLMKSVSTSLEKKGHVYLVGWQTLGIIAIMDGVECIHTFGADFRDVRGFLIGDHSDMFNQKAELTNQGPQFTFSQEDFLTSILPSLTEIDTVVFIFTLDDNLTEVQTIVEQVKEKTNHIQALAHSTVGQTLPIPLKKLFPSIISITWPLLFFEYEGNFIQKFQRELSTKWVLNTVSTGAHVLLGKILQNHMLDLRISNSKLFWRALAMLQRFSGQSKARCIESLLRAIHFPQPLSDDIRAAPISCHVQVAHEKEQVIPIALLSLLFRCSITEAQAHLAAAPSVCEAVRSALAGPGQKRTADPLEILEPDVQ
# Description: Glucokinase (GCK) is a glucose sensor in hepatocytes and pancreatic beta-cells. Hepatic GCK is regulated by glucokinase regulatory protein (GKRP), which is predominantly localized to the liver. GKRP binds to GCK inhibiting its activity in the fasting state while in the presence of glucose the GKRP is displaced. There is an additional layer of regulation by fructose 1-phosphate and fructose 6-phosphate, which inhibit and enhance the GCK-GKRP interaction, respectively. GCK plays a role in glucose homeostasis and there is an interest in the development of strategies to activate GCK to lower blood glucose levels in type 2 diabetes. To date the majority of effort has focused on direct activation of GCK and the assays developed herein look to activate GCK by inhibiting its binding to GKRP. […]
# 2 uL of substrate (columns 1-48) are dispensed into Greiner, black solid-bottom 1536-well assay plates. […] Following addition of compound and a 20 minute incubation, 1 uL of enzyme mix (GST-GCK, FLAG-GKRP and diaphorase) is added to columns 1, 2, 4-48 and 1 uL of no enzyme mix (FLAG-GKRP and diaphorase) is added to column 3 and the fluorescent product resorufin generated from resazurin was monitored on a Viewlux (PerkinElmer, Shelton, CT, USA) with excitation at 525 nm and emission at 590 nm in kinetic mode where the plate was read every minute for 30 minutes. […]
# [2] = biological target: T1, Hexokinase-4 (Homo sapiens) + Glucokinase regulatory protein (Homo sapiens); assay: qHTS assay for inhibitors of recombinant human GCK-GKRP interaction: ADP-Glo assay (AID 743206)
# Procedure, shortened: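 Pin-transferred compounds meet a 15 nM GST-GCK/15 nM FLAG-GKRP/2 uM S6P mix (dispense concentrations). ATP is then added to 0.4 mM final with 5 mM glucose, and the reaction runs 60 min at room temperature. ADP is quantified luminescently.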
# [3] = biological target: T1, Hexokinase-4 (Homo sapiens) + Glucokinase regulatory protein (Homo sapiens); assay: qHTS assay for inhibitors of recombinant human GCK-GKRP interaction: HTRF assay (AID 743207)
# Procedure, shortened: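 HTRF binding of 5 nM GST-GCK and 5 nM FLAG-GKRP with 2 uM S6P in pH 7.1 Hepes buffer (MgCl2, KCl, DTT, Tween 20, BSA). Anti-FLAG XL665 and anti-GST donor added, 60 min at room temperature; 665/615 nm read, normalized to with- and without-GCK controls.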
# [4] = biological target: Atrial natriuretic peptide receptor 1 (Homo sapiens) (UniProt P16066); assay: Natriuretic polypeptide receptor (hNpr1) antagonism - Pilot screen (AID 1347049; calls by dose curve;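 further: HEK293 cells with hNpr1 and GloSensor cGMP luciferase stimulated by 0.1 nM hNppA; agonist-evoked cGMP luminescence read 20 min after hNppA addition; series mostly up to about 58 µM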)
# Sequence of Atrial natriuretic peptide receptor 1 (Homo sapiens) (P16066 whole entry, looked up, the tested form may be a part): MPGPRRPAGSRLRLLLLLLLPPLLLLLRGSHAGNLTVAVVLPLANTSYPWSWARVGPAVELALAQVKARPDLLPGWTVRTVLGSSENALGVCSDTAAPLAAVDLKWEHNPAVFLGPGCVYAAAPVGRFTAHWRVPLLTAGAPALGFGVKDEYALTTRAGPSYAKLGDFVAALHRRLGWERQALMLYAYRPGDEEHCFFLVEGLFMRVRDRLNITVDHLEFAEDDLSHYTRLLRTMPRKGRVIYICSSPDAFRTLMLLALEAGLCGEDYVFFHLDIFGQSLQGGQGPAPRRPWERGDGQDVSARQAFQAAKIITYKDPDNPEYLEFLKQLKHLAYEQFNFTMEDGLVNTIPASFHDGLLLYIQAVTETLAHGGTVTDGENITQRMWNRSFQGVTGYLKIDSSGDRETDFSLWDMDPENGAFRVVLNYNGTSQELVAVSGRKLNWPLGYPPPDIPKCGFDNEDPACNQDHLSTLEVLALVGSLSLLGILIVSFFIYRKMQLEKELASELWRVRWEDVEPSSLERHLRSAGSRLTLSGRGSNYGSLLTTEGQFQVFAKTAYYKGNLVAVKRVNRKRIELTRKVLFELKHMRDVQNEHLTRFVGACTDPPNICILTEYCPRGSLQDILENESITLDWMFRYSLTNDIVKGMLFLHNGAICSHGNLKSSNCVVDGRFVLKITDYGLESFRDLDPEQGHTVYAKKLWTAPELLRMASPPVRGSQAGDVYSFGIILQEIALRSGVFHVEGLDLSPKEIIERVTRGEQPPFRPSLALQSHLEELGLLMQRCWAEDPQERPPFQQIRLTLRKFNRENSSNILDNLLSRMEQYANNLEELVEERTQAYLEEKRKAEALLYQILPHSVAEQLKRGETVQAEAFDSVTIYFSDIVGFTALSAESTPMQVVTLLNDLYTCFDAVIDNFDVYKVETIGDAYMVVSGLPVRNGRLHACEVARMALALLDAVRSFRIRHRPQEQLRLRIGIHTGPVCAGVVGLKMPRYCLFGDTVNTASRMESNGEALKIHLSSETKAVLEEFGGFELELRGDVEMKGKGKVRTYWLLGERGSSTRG
# Protocol: In order to identify small molecular compounds that inhibit the hNpr1 receptor we developed a high-throughput assay to measure inhibition of the guanylate cyclase activity of the receptor. cGMP production was measured using a circular permutated Firefly luciferase (FLuc) enzyme functionally linked to the cGMP binding domain of human phosphodiesterase 5 (GloSensor technology pGS-40F, (Fan, F. et al. 2008). The cGMP-sensor was expressed in human embryonic kidney 293 (HEK-293) cells and FLuc activity was measured after stimulation with hNrp agonist peptide. hNrp agonists activates the receptor's associated guanylyl cyclase (GC) domain producing cGMP which then binds to the GloSensor resulting in FLuc activation, the enzymatic activity of which can be measured as bioluminescence with addition of luciferin substrate.
# F. Fan, B. F. Binkowski, B. L. Butler, P. F. Stecha, M. K. Lewis, K. V. Wood, Novel genetically encoded biosensors using firefly luciferase. ACS Chem Biol 3, 346-351 (2008).
# This assay was initially piloted by testing with a small diversity library of compounds with known pharmacological activity. […]
# 7. […] GloSensor baseline pre-read luminescence measured using CCD-based camera (Viewlux). […]
# 10. […] GloSensor post-hNppA luminescence measured using CCD-based camera (Viewlux). […]
# 1. […] Cells counted with Invitrogen Countess (30,000,000 - 50,000,000 cells/flask). […]
# [5] = biological target: Atrial natriuretic peptide receptor 2 (Homo sapiens) (UniProt P20594); assay: Natriuretic polypeptide receptor (hNpr2) antagonism - Pilot subtype selectivity assay (AID 1347050; calls by dose curve)
# Sequence of Atrial natriuretic peptide receptor 2 (Homo sapiens) (P20594 whole entry, looked up): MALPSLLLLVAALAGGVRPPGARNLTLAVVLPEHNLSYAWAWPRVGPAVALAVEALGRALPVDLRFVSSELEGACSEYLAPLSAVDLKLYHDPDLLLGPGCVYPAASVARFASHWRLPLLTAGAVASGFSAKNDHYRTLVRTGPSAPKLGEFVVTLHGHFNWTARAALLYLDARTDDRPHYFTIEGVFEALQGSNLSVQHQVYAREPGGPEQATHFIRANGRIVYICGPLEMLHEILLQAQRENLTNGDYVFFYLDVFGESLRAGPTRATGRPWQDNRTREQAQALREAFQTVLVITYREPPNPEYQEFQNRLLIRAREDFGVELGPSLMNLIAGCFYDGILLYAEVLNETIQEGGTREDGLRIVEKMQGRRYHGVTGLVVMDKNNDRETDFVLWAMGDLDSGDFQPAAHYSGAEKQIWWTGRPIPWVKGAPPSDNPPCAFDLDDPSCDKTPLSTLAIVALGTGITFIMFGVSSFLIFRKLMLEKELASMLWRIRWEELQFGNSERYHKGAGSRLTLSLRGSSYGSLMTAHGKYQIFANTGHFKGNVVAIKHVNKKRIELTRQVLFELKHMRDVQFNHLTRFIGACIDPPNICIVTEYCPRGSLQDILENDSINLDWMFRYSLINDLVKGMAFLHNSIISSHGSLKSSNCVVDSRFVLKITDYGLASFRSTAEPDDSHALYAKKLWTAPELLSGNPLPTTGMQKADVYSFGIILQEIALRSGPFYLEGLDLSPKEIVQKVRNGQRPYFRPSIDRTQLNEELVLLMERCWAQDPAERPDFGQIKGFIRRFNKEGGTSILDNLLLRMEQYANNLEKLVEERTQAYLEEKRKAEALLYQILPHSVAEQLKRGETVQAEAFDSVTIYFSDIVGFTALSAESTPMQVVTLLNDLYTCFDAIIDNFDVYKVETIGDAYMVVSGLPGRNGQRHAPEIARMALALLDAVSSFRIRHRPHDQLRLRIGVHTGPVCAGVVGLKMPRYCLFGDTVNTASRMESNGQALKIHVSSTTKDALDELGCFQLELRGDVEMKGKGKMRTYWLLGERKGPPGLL
# Procedure, shortened: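 Antagonist mode: compounds (LOPAC1280, seven 1:5 dilutions) added 30 min before 1 nM hNppC stimulation of hNpr2-HEK293 cGMP-sensor cells; luminescence read before and 20 min after agonist at ambient temperature.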
# [6] = biological target: Parathyroid hormone/parathyroid hormone-related peptide receptor (Homo sapiens) (UniProt Q03431); assay: qHTS for PTHR1 Agonists: Optimization Screen against the NCGC LOPAC library (AID 1347079);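 further: GloSensor cAMP luminescence in HEK-293 GP2 cells expressing human PTHR1 with IBMX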
# Sequence of Parathyroid hormone/parathyroid hormone-related peptide receptor (Homo sapiens) (Q03431 whole entry, looked up): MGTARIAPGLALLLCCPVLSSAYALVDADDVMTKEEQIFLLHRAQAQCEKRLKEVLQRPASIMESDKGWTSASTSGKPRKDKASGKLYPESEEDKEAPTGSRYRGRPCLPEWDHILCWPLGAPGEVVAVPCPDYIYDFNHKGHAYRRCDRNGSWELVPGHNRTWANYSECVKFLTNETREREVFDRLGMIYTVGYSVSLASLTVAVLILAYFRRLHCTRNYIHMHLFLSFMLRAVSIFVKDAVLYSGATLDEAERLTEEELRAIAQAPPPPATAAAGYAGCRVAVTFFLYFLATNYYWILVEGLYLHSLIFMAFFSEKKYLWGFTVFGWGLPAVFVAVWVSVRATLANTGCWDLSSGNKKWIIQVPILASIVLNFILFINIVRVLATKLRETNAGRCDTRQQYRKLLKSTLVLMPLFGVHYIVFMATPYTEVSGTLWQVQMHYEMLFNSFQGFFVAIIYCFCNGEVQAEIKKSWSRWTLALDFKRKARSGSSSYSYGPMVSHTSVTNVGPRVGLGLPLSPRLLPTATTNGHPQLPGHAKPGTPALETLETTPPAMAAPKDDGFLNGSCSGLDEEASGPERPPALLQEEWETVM
# Procedure, shortened: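 Signal increase flags agonism. GP2 cells, derived from HEK-293, express human PTHR1 and a GloSensor cAMP construct.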
# [7] = qHTS Assay for Identifying Gametocytocidal Compounds (AID 743244);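 further: actives lower the fluorescent signal which means gametocytes are killed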; settings: P. falciparum 3D7 stage III-V gametocytes, alamarBlue, 72 h; max response: active compounds read low
# Procedure, shortened: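 Stage III–V gametocytes of P. falciparum 3D7 were seeded at 20,000 cells/well onto pre-dispensed compounds. After 72 h, 37 °C, 5% CO2, alamarBlue was added for another 24 h.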
# [8] = P-glycoprotein substrates identified in KB-8-5-11 adenocarcinoma cell line, qHTS therapeutic library screen (AID 1346987); further: series mostly up to about 44 µM; nearly all actives have a fitted effect of over 65% in size
# Procedure, shortened: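 Human cervical adenocarcinoma KB-8-5-11 cells, selected in colchicine to over-express P-gp and assayed without it, were exposed for 72 h to titrated compounds. An ATP-based luminescent viability signal gave AC50.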
smiles,measurement,setting,value
NCCCC(=O)O,outcome,[1],inactive
same,outcome,[2],inactive
same,outcome,[3],inactive
same,outcome,[4],inactive
same,Potency,[5],inactive
same,outcome,[6],inactive
Cc1ccccc1CNc1ncnc2c1ncn2[C@@H]1O[C@H](CO)[C@@H](O)[C@H]1O,max response,[7],-9.34%
O=C(OCCO)c1ccccc1O,max response,[7],18.8%
same,Potency,[8],inactive
CCC(=O)OCC(=O)[C@@]1(OC(=O)CC)[C@H](C)C[C@H]2[C@@H]3CCC4=CC(=O)C=C[C@]4(C)[C@@]3(F)[C@@H](O)C[C@@]21C,max response,[7],-4.58%
same,Potency,[8],inactive
CCCC(=O)O[C@]1(C(=O)COC(=O)CC)[C@@H](C)C[C@H]2[C@@H]3CCC4=CC(=O)C=C[C@]4(C)[C@@]3(F)[C@@H](O)C[C@@]21C,max response,[7],-15.1%
same,Potency,[8],inactive
CN1CC(O)c2cc(N=NC(N)=O)c(O)cc21 (stereo not given),max response,[7],-4.67%
same,Potency,[8],inactive
O=C1C(c2[nH]c3ccc(S(=O)(=O)O)cc3c2O)=Nc2ccc(S(=O)(=O)O)cc21,max response,[7],-2.9% and 36.3% and 37.5%
same,Potency,[8],inactive
Nc1ncnc(Nc2ccc(Cl)cc2)n1,max response,[7],-12%
same,Potency,[8],inactive
CC1(C)S[C@@H]2[C@H](NC(=O)C(C(=O)Oc3ccc4c(c3)CCC4)c3ccccc3)C(=O)N2[C@H]1C(=O)O (stereo not given in full),max response,[7],5.21%
same,Potency,[8],inactive
O=c1[nH]cnc2[nH]cc(CN3CCCCC3)c12,max response,[7],10.8%
same,Potency,[8],inactive
CCC(=O)OCC(=O)[C@@]1(OC(=O)CC)[C@@H](C)C[C@H]2[C@@H]3CCC4=CC(=O)C=C[C@]4(C)[C@@]3(Cl)[C@@H](O)C[C@@]21C,max response,[7],0.406%
same,Potency,[8],inactive
O=C(O)c1cccc(/C=C2/C[C@@H]3[C@@H](/C=C/[C@@H](O)C4CCCCC4)[C@H](O)C[C@@H]3O2)c1,max response,[7],-5.6%
same,Potency,[8],inactive
O=C1O[C@@H]2[C@@H](O)[C@H](O)O[C@@H]2[C@H]1O,max response,[7],3.86%
same,Potency,[8],inactive
CCOC(=O)Cc1cccc(-c2cc(CCCCCCc3ccc(O[C@H]4O[C@H](COC(C)=O)[C@@H](OC(C)=O)[C@H](OC(C)=O)[C@@H]4OC(C)=O)c(-c4cccc(CC(=O)OCC)c4)c3)ccc2O[C@H]2O[C@H](COC(C)=O)[C@@H](OC(C)=O)[C@H](OC(C)=O)[C@@H]2OC(C)=O)c1,max response,[7],-24.7%
same,Potency,[8],inactive
CO[C@@H]1[C@@H](O[C@@H]2O[C@H](C)[C@@H](O[C@H]3C[C@@](C)(O)[C@@H](OC(=O)CC(C)C)[C@H](C)O3)[C@H](N(C)C)[C@H]2O)[C@@H](CC=O)C[C@@H](C)[C@@H](O)/C=C/C=C/C[C@@H](C)OC(=O)C[C@H]1O,max response,[7],4.51% and 4.66%
same,Potency,[8],inactive
CC(C)(S)C(=O)N[C@@H](CS)C(=O)O,max response,[7],-15.4% and 8.89%
same,Potency,[8],inactive
O=P(O)(O)C(Sc1ccc(Cl)cc1)P(=O)(O)O,max response,[7],17.7%
same,Potency,[8],inactive
CCOC(=O)COc1ccc2c(=O)cc(-c3ccccc3)oc2c1,max response,[7],51.1% and 12.3%
same,Potency,[8],inactive
CCC(CN)CC(C)CCNCC(O)CNCC(C)CC(CC)CN (stereo not given),max response,[7],-11%
same,Potency,[8],inactive
COc1ccnc(CS(=O)c2nc3cc(OC(F)F)ccc3[nH]2)c1OC (stereo not given),max response,[7],-13.5%
same,Potency,[8],inactive
O=C(O)c1cc2ccccc2c(Cc2c(O)c(C(=O)O)cc3ccccc23)c1O,max response,[7],60.7%
same,Potency,[8],inactive
O=C[C@H](O)[C@@H](O)[C@H](O[C@H]1O[C@H](CO)[C@@H](O[C@H]2O[C@H](CO)[C@@H](O)[C@H](O)[C@H]2O)[C@H](O)[C@H]1O)[C@H](O)CO,max response,[7],10.4%
same,Potency,[8],inactive
CCCCCCCCCCCCCCCC(=O)O[C@@H]1CC(C)=C(/C=C/C(C)=C/C=C/C(C)=C/C=C/C=C(C)/C=C/C=C(C)/C=C/C2=C(C)C[C@@H](OC(=O)CCCCCCCCCCCCCCC)CC2(C)C)C(C)(C)C1,max response,[7],1.34%
same,Potency,[8],inactive
NCCCNCCCCNC(=O)C(O)NC(=O)CCCCCCN=C(N)N (stereo not given),max response,[7],-11.8%
same,Potency,[8],inactive
C/C(=C(\CCOC(=O)c1ccccc1)SS/C(CCOC(=O)c1ccccc1)=C(/C)N(C=O)Cc1cnc(C)nc1N)N(C=O)Cc1cnc(C)nc1N,max response,[7],9.71%
same,Potency,[8],inactive
C/C(=C(/CCO)SSCC1CCCO1)N(C=O)Cc1cnc(C)nc1N (stereo not given),max response,[7],4.64% and -7.81%
same,Potency,[8],inactive
